What follows are sequences tested against PALM2-AKAP2 (assay: pooled miR-30 sensor sort-seq; sequence = guide strand). Conditions: shRNA.
Further: reference of the scale not given here.

| Sequence | sensor-assay potency score (higher = more potent) |
| --- | --- |
| TTGAATGGCATTCTGCACCAGG | -0.555 |
| TCTGGCAACATCATTATCCAGG | -0.478 |
| TTCTAATGCAGTATTGTTCTTT | 0.398 |
| TTGTCAATCATGCTTGCGCGTT | -1.12 |

Each sequence was assayed against PAQR4 in the same assay as above. Conditions: shRNA.

| Sequence | sensor-assay potency score (higher = more potent) |
| --- | --- |
| TATTGAACTGCAGGTGCGGCGG | -0.944 |
| TCGTTGTGCAGGTAGAAGAGGC | -0.773 |
| TAGCAGGGCAGGGAGCCTGGAG | -1.85 |
| TAGAAGAGGCTGCGCAGGCAGC | -1.34 |
| TTGAACTGCAGGTGCGGCGGCG | -1.22 |
| AAAGAGGTGATAGAGCACGGAG | -0.892 |
| TTTATTGATGTCATCCAGGGTC | 0.153 |
| TAGAGCACGGAGCCTGCAGGGG | -1.54 |
| GAACTTATTGAACTGCAGGTGC | -1.19 |
| TTATTGAACTGCAGGTGCGGCG | -1.14 |
| TTCGTTGTGCAGGTAGAAGAGG | -0.851 |
| TTGGTGGCACATAAAGAGGTGA | -0.895 |

— the OligoGym collection
